How the values were obtained:
Experiment in all cases: DAPPL (digital affinity profiling via proximity ligation, sequencing); 10 mM Tris-HCl pH 7.5, 50 mM NaCl, 1 mM DTT, 4% glycerol, room temperature, 30 min; GST-TFs on glutathione beads, 16-mer random dsDNA library, 0.1% formaldehyde crosslink after washing; high values mean tight binding
Details in all cases: protein: recombinant; tags: N-terminal GST; dsDNA, one strand shown
ELK1 = biological target: T1, ELK1 (Homo sapiens, UniProt P19419 1-428)
T1 sequence: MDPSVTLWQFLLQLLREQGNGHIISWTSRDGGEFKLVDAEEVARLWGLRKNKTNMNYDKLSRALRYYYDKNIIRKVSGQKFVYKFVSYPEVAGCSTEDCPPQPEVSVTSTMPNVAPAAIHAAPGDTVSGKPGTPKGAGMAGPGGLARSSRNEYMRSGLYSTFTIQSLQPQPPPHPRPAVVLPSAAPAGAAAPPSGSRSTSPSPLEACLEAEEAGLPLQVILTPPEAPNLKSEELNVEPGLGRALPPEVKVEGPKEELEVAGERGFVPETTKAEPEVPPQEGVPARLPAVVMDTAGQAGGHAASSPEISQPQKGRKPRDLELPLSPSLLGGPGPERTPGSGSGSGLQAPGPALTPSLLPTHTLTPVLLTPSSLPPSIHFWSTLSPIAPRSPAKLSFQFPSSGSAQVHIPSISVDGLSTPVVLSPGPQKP
How it was run: (§1)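 Pools were built from human transcription factors expressed in yeast as GST fusions, captured on glutathione beads and DNA-barcoded, along with a tag-only sample. Incubation with 200 nmole of a 16-mer random double-stranded DNA library lasted 30 min at room temperature in Tris/NaCl/DTT/glycerol buffer, and was followed by washing, 0.1% formaldehyde crosslinking, proximity ligation, PCR amplification and Illumina NextSeq500 sequencing. Binding signal is the quotient of each hexamer's read frequency for a factor and its frequency for the tag-only sample.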

GABPA = biological target: T2, GABPA (Homo sapiens, UniProt Q06546 1-454)
T2 sequence: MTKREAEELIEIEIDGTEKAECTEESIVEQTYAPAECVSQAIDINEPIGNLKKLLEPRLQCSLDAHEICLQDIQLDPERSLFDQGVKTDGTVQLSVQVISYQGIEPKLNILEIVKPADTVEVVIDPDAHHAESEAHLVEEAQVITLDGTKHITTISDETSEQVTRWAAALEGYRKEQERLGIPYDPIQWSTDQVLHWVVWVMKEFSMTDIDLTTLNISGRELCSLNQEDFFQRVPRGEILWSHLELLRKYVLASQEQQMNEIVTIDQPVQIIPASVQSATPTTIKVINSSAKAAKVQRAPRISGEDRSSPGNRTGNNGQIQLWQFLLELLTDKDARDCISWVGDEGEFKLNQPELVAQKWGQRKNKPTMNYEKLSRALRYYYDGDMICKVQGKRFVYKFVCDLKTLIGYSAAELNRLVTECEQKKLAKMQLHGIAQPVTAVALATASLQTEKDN
How it was run: as §1

SPIB = SPIB (Homo sapiens, UniProt Q01892 1-262)
How it was run: as §1

ETV5 = ETV5 (Homo sapiens, UniProt P41161 1-510)
How it was run: as §1

ELF4 = ELF4 (Homo sapiens, UniProt Q99607 1-663)
How it was run: as §1

ELK4 = biological target: T3, ELK4 (Homo sapiens, UniProt P28324-2 1-405)
T3 sequence: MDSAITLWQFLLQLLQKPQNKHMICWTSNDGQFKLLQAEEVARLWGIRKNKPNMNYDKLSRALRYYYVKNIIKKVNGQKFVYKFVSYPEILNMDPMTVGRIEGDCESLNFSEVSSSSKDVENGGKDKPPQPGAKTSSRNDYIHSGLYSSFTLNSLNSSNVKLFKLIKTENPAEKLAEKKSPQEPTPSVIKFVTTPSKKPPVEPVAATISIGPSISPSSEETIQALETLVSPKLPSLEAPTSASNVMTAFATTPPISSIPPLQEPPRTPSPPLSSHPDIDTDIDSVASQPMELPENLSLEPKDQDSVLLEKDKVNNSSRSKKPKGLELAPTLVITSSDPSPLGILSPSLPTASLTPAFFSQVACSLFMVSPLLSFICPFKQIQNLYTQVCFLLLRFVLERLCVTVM
How it was run: as §1

ELF3 = biological target: T4, ELF3 (Homo sapiens, UniProt P78545 1-371)
T4 sequence: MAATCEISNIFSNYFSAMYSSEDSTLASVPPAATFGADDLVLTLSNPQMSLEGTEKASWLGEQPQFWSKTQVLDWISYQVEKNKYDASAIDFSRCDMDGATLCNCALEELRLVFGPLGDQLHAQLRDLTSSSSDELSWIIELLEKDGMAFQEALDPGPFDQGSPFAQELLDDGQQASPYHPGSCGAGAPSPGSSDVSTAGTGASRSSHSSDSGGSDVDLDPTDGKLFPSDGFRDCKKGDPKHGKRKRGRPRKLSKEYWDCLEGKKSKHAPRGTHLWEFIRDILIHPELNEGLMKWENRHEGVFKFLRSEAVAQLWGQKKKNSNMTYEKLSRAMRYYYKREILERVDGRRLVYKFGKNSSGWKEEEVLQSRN
How it was run: as §1

ETV3L = biological target: T5, ETV3L (Homo sapiens, UniProt Q6ZN32 1-361)
T5 sequence: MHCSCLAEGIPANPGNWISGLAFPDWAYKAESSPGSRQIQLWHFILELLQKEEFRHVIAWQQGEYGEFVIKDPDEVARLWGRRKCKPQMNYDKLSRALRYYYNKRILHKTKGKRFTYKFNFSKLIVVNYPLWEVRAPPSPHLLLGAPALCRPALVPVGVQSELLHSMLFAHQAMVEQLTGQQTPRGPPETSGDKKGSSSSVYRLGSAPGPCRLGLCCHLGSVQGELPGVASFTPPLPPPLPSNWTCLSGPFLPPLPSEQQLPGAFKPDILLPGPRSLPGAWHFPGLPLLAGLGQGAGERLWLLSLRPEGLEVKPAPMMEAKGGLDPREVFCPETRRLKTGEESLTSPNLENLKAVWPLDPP
How it was run: as §1

ETV7 = biological target: T6, ETV7 (Homo sapiens, UniProt Q9Y603 1-341)
T6 sequence: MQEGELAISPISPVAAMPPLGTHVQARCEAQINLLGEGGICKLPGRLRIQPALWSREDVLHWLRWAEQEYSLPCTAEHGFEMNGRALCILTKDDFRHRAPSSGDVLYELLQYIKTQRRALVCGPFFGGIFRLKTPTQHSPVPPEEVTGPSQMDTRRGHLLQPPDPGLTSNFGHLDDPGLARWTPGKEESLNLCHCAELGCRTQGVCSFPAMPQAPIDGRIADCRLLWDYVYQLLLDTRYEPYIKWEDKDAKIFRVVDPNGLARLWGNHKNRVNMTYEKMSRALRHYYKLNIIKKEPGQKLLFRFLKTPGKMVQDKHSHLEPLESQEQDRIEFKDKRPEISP
How it was run: as §1

ETV3 = biological target: T7, ETV3 (Homo sapiens, UniProt P41162-2 1-143)
T7 sequence: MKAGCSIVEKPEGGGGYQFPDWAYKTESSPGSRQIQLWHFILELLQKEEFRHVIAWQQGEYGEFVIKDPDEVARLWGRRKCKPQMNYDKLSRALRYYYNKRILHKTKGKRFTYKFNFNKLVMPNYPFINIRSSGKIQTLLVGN
How it was run: as §1

ERG = biological target: T8, ERG (Homo sapiens, UniProt P11308 1-479)
T8 sequence: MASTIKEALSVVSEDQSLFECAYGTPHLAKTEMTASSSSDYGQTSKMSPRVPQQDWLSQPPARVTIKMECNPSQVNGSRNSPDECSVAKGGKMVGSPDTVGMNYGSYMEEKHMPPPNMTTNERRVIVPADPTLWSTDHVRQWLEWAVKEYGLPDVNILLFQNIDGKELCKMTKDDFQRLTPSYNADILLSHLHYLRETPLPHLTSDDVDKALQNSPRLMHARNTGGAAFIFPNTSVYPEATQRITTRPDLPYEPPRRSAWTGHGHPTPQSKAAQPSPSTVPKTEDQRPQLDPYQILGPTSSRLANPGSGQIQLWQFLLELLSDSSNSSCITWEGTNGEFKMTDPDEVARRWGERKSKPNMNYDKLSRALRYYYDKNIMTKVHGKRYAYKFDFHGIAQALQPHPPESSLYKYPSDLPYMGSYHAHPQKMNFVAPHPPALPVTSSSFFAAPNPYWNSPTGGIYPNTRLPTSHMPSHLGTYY
How it was run: as §1

EHF = biological target: T9, EHF (Homo sapiens, UniProt Q9NZC4 1-300)
T9 sequence: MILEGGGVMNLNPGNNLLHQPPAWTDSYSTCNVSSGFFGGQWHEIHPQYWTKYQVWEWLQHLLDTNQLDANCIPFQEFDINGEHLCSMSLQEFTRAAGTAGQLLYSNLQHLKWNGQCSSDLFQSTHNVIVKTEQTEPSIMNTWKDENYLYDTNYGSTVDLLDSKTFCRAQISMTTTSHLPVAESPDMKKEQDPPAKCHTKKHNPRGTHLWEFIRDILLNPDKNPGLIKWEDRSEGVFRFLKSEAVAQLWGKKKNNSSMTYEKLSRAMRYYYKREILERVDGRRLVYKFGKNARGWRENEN
How it was run: as §1

ETS2 = biological target: T10, ETS2 (Homo sapiens, UniProt P15036 1-469)
T10 sequence: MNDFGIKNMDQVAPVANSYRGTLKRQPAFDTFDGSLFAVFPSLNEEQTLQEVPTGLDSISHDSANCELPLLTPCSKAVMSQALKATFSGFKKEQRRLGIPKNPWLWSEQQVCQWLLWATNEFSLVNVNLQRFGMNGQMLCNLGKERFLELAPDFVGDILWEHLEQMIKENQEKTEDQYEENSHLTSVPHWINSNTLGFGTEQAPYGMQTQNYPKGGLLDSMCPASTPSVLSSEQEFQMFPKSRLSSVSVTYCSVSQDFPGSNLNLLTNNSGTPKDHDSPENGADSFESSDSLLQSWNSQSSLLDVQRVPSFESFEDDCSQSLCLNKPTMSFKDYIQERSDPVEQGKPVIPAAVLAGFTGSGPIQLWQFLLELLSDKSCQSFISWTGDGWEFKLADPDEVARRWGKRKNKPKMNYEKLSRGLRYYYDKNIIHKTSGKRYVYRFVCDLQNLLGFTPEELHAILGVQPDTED
How it was run: as §1

Sequence of SPIB (Q01892 whole entry): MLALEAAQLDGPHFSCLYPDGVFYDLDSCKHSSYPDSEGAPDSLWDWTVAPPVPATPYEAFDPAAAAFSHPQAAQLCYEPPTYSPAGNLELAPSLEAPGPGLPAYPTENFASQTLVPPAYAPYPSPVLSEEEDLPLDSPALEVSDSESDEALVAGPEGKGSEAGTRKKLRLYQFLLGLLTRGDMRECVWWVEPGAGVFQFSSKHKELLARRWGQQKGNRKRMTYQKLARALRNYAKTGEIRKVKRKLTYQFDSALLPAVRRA
Sequence of ETV5 (P41161 whole entry): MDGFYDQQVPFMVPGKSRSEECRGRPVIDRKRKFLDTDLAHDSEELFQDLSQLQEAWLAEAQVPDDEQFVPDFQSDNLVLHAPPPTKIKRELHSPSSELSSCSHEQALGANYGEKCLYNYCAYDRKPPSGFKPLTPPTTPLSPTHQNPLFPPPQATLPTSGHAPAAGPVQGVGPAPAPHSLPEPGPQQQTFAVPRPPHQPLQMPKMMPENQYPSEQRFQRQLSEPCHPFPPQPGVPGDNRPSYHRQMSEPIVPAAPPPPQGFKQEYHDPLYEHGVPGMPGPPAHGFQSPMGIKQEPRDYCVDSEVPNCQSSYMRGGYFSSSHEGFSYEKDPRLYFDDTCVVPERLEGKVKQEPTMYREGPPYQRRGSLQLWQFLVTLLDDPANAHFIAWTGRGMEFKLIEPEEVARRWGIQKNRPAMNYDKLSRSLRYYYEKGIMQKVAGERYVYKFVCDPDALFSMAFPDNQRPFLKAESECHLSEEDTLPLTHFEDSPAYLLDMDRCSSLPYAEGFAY
Sequence of ELF4 (Q99607 whole entry): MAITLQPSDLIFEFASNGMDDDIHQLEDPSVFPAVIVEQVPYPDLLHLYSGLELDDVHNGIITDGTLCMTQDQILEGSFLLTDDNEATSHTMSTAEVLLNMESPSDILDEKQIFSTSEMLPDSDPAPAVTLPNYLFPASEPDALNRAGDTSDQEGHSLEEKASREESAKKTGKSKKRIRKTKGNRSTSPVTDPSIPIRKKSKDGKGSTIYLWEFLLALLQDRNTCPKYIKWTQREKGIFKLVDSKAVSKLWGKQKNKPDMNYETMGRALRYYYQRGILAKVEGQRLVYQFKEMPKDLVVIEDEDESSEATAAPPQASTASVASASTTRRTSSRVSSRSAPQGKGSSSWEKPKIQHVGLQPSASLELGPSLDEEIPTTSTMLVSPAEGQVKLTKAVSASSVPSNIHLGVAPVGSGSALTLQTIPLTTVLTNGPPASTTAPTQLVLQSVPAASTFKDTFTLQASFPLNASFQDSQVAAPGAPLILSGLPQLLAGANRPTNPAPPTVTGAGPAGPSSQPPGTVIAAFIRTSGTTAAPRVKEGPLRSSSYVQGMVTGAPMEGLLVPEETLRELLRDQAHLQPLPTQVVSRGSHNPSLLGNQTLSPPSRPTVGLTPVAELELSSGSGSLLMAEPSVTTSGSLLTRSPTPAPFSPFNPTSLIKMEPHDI

Sequence | binding signal (ELK1) | binding signal (GABPA) | binding signal (SPIB) | binding signal (ETV5) | binding signal (ELF4) | binding signal (ELK4) | binding signal (ELF3) | binding signal (ETV3L) | binding signal (ETV7) | binding signal (ETV3) | binding signal (ERG) | binding signal (EHF) | binding signal (ETS2)
CGCGCG | 1.07 fold enrichment (6-mer frequency, TF over GST control) | 1.05 fold enrichment (6-mer frequency, TF over GST control) | 1.11 fold enrichment (6-mer frequency, TF over GST control) | 1.01 fold enrichment (6-mer frequency, TF over GST control) | 1 fold enrichment (6-mer frequency, TF over GST control) | 1.14 fold enrichment (6-mer frequency, TF over GST control) | 1.06 fold enrichment (6-mer frequency, TF over GST control) | 1.07 fold enrichment (6-mer frequency, TF over GST control) | 1.03 fold enrichment (6-mer frequency, TF over GST control) | 1.1 fold enrichment (6-mer frequency, TF over GST control) | – | – | –
CGGCTG | – | 1.03 fold enrichment (6-mer frequency, TF over GST control) | 1.03 fold enrichment (6-mer frequency, TF over GST control) | 1.01 fold enrichment (6-mer frequency, TF over GST control) | 1.12 fold enrichment (6-mer frequency, TF over GST control) | – | – | 1.02 fold enrichment (6-mer frequency, TF over GST control) | 1.1 fold enrichment (6-mer frequency, TF over GST control) | 1.01 fold enrichment (6-mer frequency, TF over GST control) | 1.04 fold enrichment (6-mer frequency, TF over GST control) | 1.05 fold enrichment (6-mer frequency, TF over GST control) | 1.07 fold enrichment (6-mer frequency, TF over GST control)

Reference: publication PMC7862700, “An all-to-all approach to the identification of sequence-specific readers for epigenetic DNA modifications on cytosine”
